# Unmarked numbers belong to inactive results. The source made the active and inactive calls. Calls come from the whole dose curve; as a rule, active = well fitted curve in the direction sought with a large enough effect in the repeat runs; inconclusive = weak or mixed curves; inactive = flat fitted curve, though single readings scatter.
# Test: qHTS assay to test for compound auto fluorescence at 535 nm (green) in HepG2 cells (AID 720675)
# Details: green autofluorescence 485/535 nm, 1 h; series mostly up to 91.3 µM
# From the text: National Center for Advancing Translational Sciences [NCATS]
# NIH Chemical Genomics Center [NCGC]
# U.S. Environmental Protection Agency [EPA]
# National Institutes of Environmental Health Sciences [NIEHS]
# National Toxicology Program [NTP]
# U.S. Food and Drug Administration [FDA]
# Compound auto fluorescence often interferes with screening of the compound library against various biological targets and signaling pathways. Some of these compounds may have fluorophoric properties. Such properties may interfere with the assay outputs resulting in false positives and/or negatives. To decrease such complications and ensure the compound activities are relevant in terms of biological response, the Tox21 10K compound library was screened for auto fluorescence.
# From the fluorophores used as reporter signals in our screening assays, the auto fluorescence equivalencies of compounds against three fluorophores have been evaluated: Triamterene, Fluorescein and Rose Bengal sodium for blue, green and red fluorescence, respectively. The fluorescence intensities were measured using Excitation/Emission wavelengths at 405/460nm, 485/535nm and 540/590nm for blue, green and red labels, respectively. This assay includes the green fluorescence data.
# Tox21 Assay Protocol Summary:
# 2,000 HepG2 cells in 5 uL of culture medium (MEM containing 10% FBS) per well were dispensed into black wall/clear bottom 1536-well plates using a Multidrop Combi Dispenser (ThermoFisher Scientific, Waltham, MA). The assay plates were incubated overnight at 37 C to allow cell attachment to the well bottom, followed by the transfer of 23 nL compound or DMSO vehicle by a pintool work station (Kalypsys , San Diego, CA). After the assay plates were incubated for 1 hr at 37 C and 5% CO2, fluorescence intensities in the assay plates were measured by an Envision (PerkinElmer, Shelton, CT) plate reader using three labels for measuring blue, green and red fluorescence at […] 460, 535 and 590 nm respectively.
# % is set by controls: 0 for no effect and ±100 for the full control effect.
Structure (SMILES),outcome,"fluorescence, % of fluorescein control"
O=P(O)(Oc1ccccc1)Oc1ccccc1,inactive,–
OCCSCSCCO,inactive,–
O=CNC(N1CCN(C(NC=O)C(Cl)(Cl)Cl)CC1)C(Cl)(Cl)Cl (stereo not given),inactive,–
CC1(C)COP(Oc2ccccc2)OC1,inactive,–
CNC(=O)Oc1c(C(C)(C)C)cc(C)cc1C(C)(C)C,inactive,–
COP(=S)(OC)Oc1c(Cl)cc(C)cc1Cl,inactive,–
Nc1ccccc1Cl,inactive,–
CC(Oc1ccc(Oc2ncc(C(F)(F)F)cc2Cl)cc1)C(=O)O (stereo not given),inactive,–
C[N+](C)=CCl,inactive,–
N#CC(CCc1ccc(Cl)cc1)(Cn1cncn1)c1ccccc1 (stereo not given),inactive,–
COc1cc(OC)nc(NC(=O)NS(=O)(=O)c2ncccc2OCC(F)(F)F)n1,inactive,–
CC(C)CP(=S)(S)CC(C)C,inactive,–
CCCCOC(=O)c1ccccc1N,inactive,–
C[C@]12CC[C@H]3[C@@H](CC=C4C[C@@H](O)CC[C@@]43C)[C@@H]1CC[C@@H]2O,inactive,–
CN1C[C@@H](NS(=O)(=O)N(C)C)C[C@@H]2c3cccc4c3c(cn4C)C[C@H]21,inactive,–
COCC(=O)N(c1c(C)cccc1C)N1CCOC1=O,inactive,–
Cc1ccccc1CO[C@@H]1C[C@@]2(C(C)C)CC[C@]1(C)O2,inactive,–
CC(=O)C(Cl)Cl,inactive,–
ClC(Br)Br,inactive,–
CNC(=O)Oc1ccccc1C1OCCO1,inactive,–

Structure (SMILES),outcome,"fluorescence, % of fluorescein control"
CC1=C(C(=O)Nc2ccccc2)S(=O)(=O)CCO1,inactive,–
CCOP(=S)(OCC)Oc1nc(Cl)n(C(C)C)n1,inactive,–
Nc1cc(Cl)ccc1O,inactive,–
CC(C)(C)C(=O)C(Oc1ccc(Cl)cc1)n1cncn1 (stereo not given),inactive,–
ClCC(Cl)(Cl)Cl,inactive,–
C[C@@H]1CN(C2CCC(C#N)(c3ccc(F)cc3)CC2)CC[C@]1(C(=O)O)c1ccccc1 (stereo not given in full),–,-0.0057% [at 18.6 µM]
C=CC1CC=CCC1 (stereo not given),inactive,–
CC1(C)C(=O)NC(=O)NC1=O,inactive,–
CC(C)COP(=O)(OCC(C)C)OCC(C)C,inactive,–
COc1ccc2c(c1OC)CN1CCc3cc4c(cc3C1C2)OCO4 (stereo not given),–,-0.0763% [at 18.6 µM]
CC(C)[N+](=O)[O-],inactive,–
[As]#[In],inactive,–
Cc1coc2c1CCC(C)C2 (stereo not given),inactive,–
CCC(Cl)[N+](=O)[O-] (stereo not given),inactive,–
COc1cc(OC)nc(Sc2cccc(Cl)c2C(=O)O)n1,inactive,–
CC(C)CC(N(C)C)C1(c2ccc(Cl)cc2)CCC1 (stereo not given),inactive,–
CC(=O)Nc1cc([As](=O)(O)O)ccc1O,inactive,–
N#CCBr,inactive,–
O=S(=O)(O)C(F)(F)C(F)(F)C(F)(F)C(F)(F)C(F)(F)C(F)(F)F,inactive,–
CCN(CC)CCOC(=O)C(C)(c1ccccc1)c1ccccc1,inactive,–
